In PubChem BioAssay (Tox21):
Values without a mark were called inactive. The source made the active and inactive calls. Calls follow the shape of the dose curve; as a rule, active = well fitted curve in the direction sought with a large enough effect in the repeat runs; inconclusive = weak or mixed curves; inactive = flat fitted curve, though single readings scatter.

Assay: qHTS assay to test for compound auto fluorescence at 535 nm (green) in HepG2 cells (AID 720675)
Conditions: green autofluorescence 485/535 nm, 1 h; series mostly up to 91.3 µM; fluorescence, % of fluorescein control: at the top concentration
% is scaled to controls: 0 for no effect and ±100 for the full control effect.

Compound | fluorescence, % of fluorescein control
C=C(C)C(=O)OC | -0.0016%
CC1=CC[C@H](CC=O)C1(C)C | -0.101%
C=C(C)[C@@H]1CC[C@@H](C)C[C@@H]1O | -0.0251%
COCCOCCOCCOC | -0.0894%
COc1ccc(OC)c(NC(=O)CC(C)=O)c1 | -0.0822%
CCCCC(=O)N(C)C | -0.0115%
C1=C\CC/C=C\CC/1 | 0.18% [at 95.7 µM]
CCS(=O)(=O)CCn1c([N+](=O)[O-])cnc1C | -0.217% [at 18.6 µM]
CC(Cl)COP(=O)(OCC(C)Cl)OCC(C)Cl (centres undefined) | 0.0294%
CCCCC(C)C(=O)O (centres undefined) | 0.0458%
CCCCC/C=C/CC(=O)OC | 0.063%
C=C(C)C(=O)OCCCCCCOC(=O)C(=C)C | -0.0653%
NS(=O)(=O)c1ccc(Cl)c(S(N)(=O)=O)c1 | -0.0226% [at 46 µM]
CC(C)SCc1ccco1 | -0.0115% [at 46 µM]
CCC(O)C(C)(C)C (centres undefined) | 0.0125% [at 95.7 µM]
Cc1nc(C)nc(N2C[C@@H](C)N(c3ccnc([C@@H](C)O)n3)[C@@H](C)C2)n1 | 0.0572% [at 46 µM]
O=C(O)c1ccccc1C(=O)OCc1ccccc1 | 0.0077%
C=COCCOCCOC=C | 0.0225%
CCCCCCCCOC(C)=O | 0.0612%
CCN(Cc1cccc(S(=O)(=O)O)c1)c1ccccc1 | -0.0258%
O=C(CN1CCN(Cc2ccc3c(c2)OCO3)CC1)N1c2ccccc2Sc2ccccc21 | 0.0137% [at 46 µM]
CC1=NN(c2ccc(S(=O)(=O)O)cc2)C(=O)C1N=Nc1ccccc1 (centres undefined) | -0.0673%
C=C[Si](C)(C)O[Si](C)(C)C=C | -0.0874%
CCCCC[Si](OCC)(OCC)OCC | 0.0067%
O=C(O)c1ccccc1C(=O)Nc1ccc(S(=O)(=O)Nc2nccs2)cc1 | -0.0109% [at 46 µM]
Nc1cc(S(=O)(=O)O)ccc1S(=O)(=O)O | -0.0018%
O=CN1CCOCC1 | -0.115%
CCCCOC(=O)C(C)OC(=O)CCC (centres undefined) | 0.0801%
CC(=O)OC(C(=O)c1ccccc1)c1ccccc1 (centres undefined) | 0.0081%

Assay: qHTS assay to test for compound auto fluorescence at 460 nm (blue) in HEK293 cells (AID 720678)
Conditions: blue autofluorescence 405/460 nm; series mostly up to 91.3 µM; fluorescence, % of triamterene: at the top concentration
Summary of the method: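 HEK293 cells (2,000/well, medium with 10% dialyzed FBS) attached 4-5 hr, then exposed to compound overnight at 37C, 5% CO2. Blue fluorescence read at 405/460 nm, with triamterene as reference fluorophore.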

Compound | fluorescence, % of triamterene
O=C(COCCOCCOCC(=O)Nc1c(I)cc(I)c(C(=O)O)c1I)Nc1c(I)cc(I)c(C(=O)O)c1I | 0.0568% [at 46 µM]
C=C(C)C(=O)OC | 0.173%
CC1=CC[C@H](CC=O)C1(C)C | -0.0505%
C=C(C)[C@@H]1CC[C@@H](C)C[C@@H]1O | -0.0594%
COCCOCCOCCOC | -0.107%
COc1ccc(OC)c(NC(=O)CC(C)=O)c1 | 1.4e-05%
CCCCC(=O)N(C)C | 0.422%
C1=C\CC/C=C\CC/1 | 0.0222% [at 95.7 µM]
CC(Cl)COP(=O)(OCC(C)Cl)OCC(C)Cl (centres undefined) | 0.0066%
CCCCC(C)C(=O)O (centres undefined) | 0.0565%
CCCCC/C=C/CC(=O)OC | -0.0629%
C=C(C)C(=O)OCCCCCCOC(=O)C(=C)C | -0.136%
NS(=O)(=O)c1ccc(Cl)c(S(N)(=O)=O)c1 | -0.0461% [at 46 µM]
CC(C)SCc1ccco1 | -0.001% [at 46 µM]
CCC(O)C(C)(C)C (centres undefined) | 0.804% [at 95.7 µM]
Cc1ccccc1OCC1CO1 (centres undefined) | -0.0662%

Compound | fluorescence, % of triamterene
Cc1nc(C)nc(N2C[C@@H](C)N(c3ccnc([C@@H](C)O)n3)[C@@H](C)C2)n1 | 0.0066% [at 46 µM]
CC(=O)OC(C)c1ccccc1 (centres undefined) | -0.34%
O=C(O)c1ccccc1C(=O)OCc1ccccc1 | -0.112%
C=COCCOCCOC=C | 0.0398%
CCCCCCCCOC(C)=O | 0.0477%
CCN(Cc1cccc(S(=O)(=O)O)c1)c1ccccc1 | 0.26%
O=C(CN1CCN(Cc2ccc3c(c2)OCO3)CC1)N1c2ccccc2Sc2ccccc21 | 3.28% [at 46 µM]
CC1=NN(c2ccc(S(=O)(=O)O)cc2)C(=O)C1N=Nc1ccccc1 (centres undefined) | -0.41%
C=CCOCC(CO)(COCC=C)COCC=C | 0.0698%
C=C[Si](C)(C)O[Si](C)(C)C=C | 0.124%
CCCCC[Si](OCC)(OCC)OCC | 0.0472%
O=C(O)c1ccccc1C(=O)Nc1ccc(S(=O)(=O)Nc2nccs2)cc1 | -0.016% [at 46 µM]
Nc1cc(S(=O)(=O)O)ccc1S(=O)(=O)O | -0.018%
O=CN1CCOCC1 | -0.0752%
CCCCOC(=O)C(C)OC(=O)CCC (centres undefined) | -0.0502%
CC(=O)OC(C(=O)c1ccccc1)c1ccccc1 (centres undefined) | -0.0346%

Assay: qHTS assay to test for compound auto fluorescence at 590 nm (red) in HEK293 cells (AID 720679)
Conditions: red autofluorescence 540/590 nm; series mostly up to 91.3 µM; fluorescence, % of fluorescent control: at the top concentration
Summary of the method: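 HEK293 cells (2,000/well, 10% dialyzed FBS) attached 4-5 hr, then dosed with compound or DMSO and incubated overnight at 37C, 5% CO2. Red fluorescence read at 540/590 nm, Rose Bengal sodium as reference fluorophore.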

Compound | fluorescence, % of fluorescent control | outcome
C=C(C)C(=O)OC | 0.253% | 
CC1=CC[C@H](CC=O)C1(C)C | -0.0169% | 
C=C(C)[C@@H]1CC[C@@H](C)C[C@@H]1O | -0.506% | 
COCCOCCOCCOC | -0.0396% | 
CCCCC(=O)N(C)C | -0.826% | 
C1=C\CC/C=C\CC/1 | 0.38% [at 95.7 µM] | 
CCS(=O)(=O)CCn1c([N+](=O)[O-])cnc1C | 0.0006% [at 18.6 µM] | 
CC(Cl)COP(=O)(OCC(C)Cl)OCC(C)Cl (centres undefined) | -0.437% | 
CCCCC(C)C(=O)O (centres undefined) | 0.36% | 
C=C(C)C(=O)OCCCCCCOC(=O)C(=C)C | -0.0233% | 
NS(=O)(=O)c1ccc(Cl)c(S(N)(=O)=O)c1 | 0.308% [at 46 µM] | 
F[Si-2](F)(F)(F)(F)F |  | inactive
CCC(O)C(C)(C)C (centres undefined) | -0.267% [at 95.7 µM] | 
Cc1ccccc1OCC1CO1 (centres undefined) | 0.0423% | 
Cc1nc(C)nc(N2C[C@@H](C)N(c3ccnc([C@@H](C)O)n3)[C@@H](C)C2)n1 | -0.0672% [at 46 µM] | 
CC(=O)OC(C)c1ccccc1 (centres undefined) | -0.754% | 
O=C(O)c1ccccc1C(=O)OCc1ccccc1 | 0.102% | 
C=COCCOCCOC=C | -0.449% | 
CCCCCCCCOC(C)=O | -0.299% | 
CCN(Cc1cccc(S(=O)(=O)O)c1)c1ccccc1 | -0.572% | 
O=C(CN1CCN(Cc2ccc3c(c2)OCO3)CC1)N1c2ccccc2Sc2ccccc21 | 0.0889% [at 46 µM] | 
CC1=NN(c2ccc(S(=O)(=O)O)cc2)C(=O)C1N=Nc1ccccc1 (centres undefined) | 0.181% | 
C=CCOCC(CO)(COCC=C)COCC=C | -0.331% | 
CCCCC[Si](OCC)(OCC)OCC | -0.793% | 
O=C(O)c1ccccc1C(=O)Nc1ccc(S(=O)(=O)Nc2nccs2)cc1 | -0.146% [at 46 µM] | 
Nc1cc(S(=O)(=O)O)ccc1S(=O)(=O)O | -0.0011% | 
CCCCOC(=O)C(C)OC(=O)CCC (centres undefined) | -0.532% | 
CC(=O)OC(C(=O)c1ccccc1)c1ccccc1 (centres undefined) | -0.105% | 
